# Compound activity deposited in PubChem BioAssay by National Center for Advancing Translational Sciences (NCATS).
# In the library only some 12% were active in any assay of this set; here they are far more common.
# CHX counter = counter-screen for Shiga toxin inhibitors: cycloheximide protein synthesis inhibition; cell reporter, cycloheximide protein synthesis inhibition counterscreen; max response, %; 300,000 compounds, 12% hits; AID 2314; in the data active = max response mostly above about 13%, no sharp cut-off; inactive = mostly below about 14%; also: read at 38.3 µM for the half of the compounds with a filed dose
# LASV entry inh = inhibitors of Lassa virus binding or cell entry. Potency, µM (highest dose often 37.9 µM), actives largely listed as inhibitors. AID 540256. 300,000 compounds, 1.2% hits. Lassa virus pseudotype entry inhibition, cell reporter; calls by dose curve; tested in HEK293 cells; also: nearly all actives have a fitted effect of over 50% in size
# MARV entry inh = blocks Marburg virus binding to or entry into cells | Marburg virus pseudotyped entry inhibition, cell reporter | Potency, µM (top dose mostly 37.8 µM), most hits filed as inhibitors | 300,000 compounds, 1.8% hits; calls by dose curve; tested in HEK293 cells
# Shiga toxin inh = Shiga toxin inhibition | 290,000 compounds, 9.2% hits | inhibition, % at 38.7 µM | Vero cells, Shiga toxin protein synthesis inhibition reporter; in the data active = inhibition mostly above about 28%, no sharp cut-off; inactive = mostly below about 43%
# Hits are given with their value; . = inactive; ? = inconclusive; / = no result given; + = active, no number; ! = not active in a repeat.
SMILES,CHX counter,LASV entry inh,MARV entry inh,Shiga toxin inh
Cc1ccccc1-c1ccnc2c(-c3ccc(F)cc3)c(C)nn12,/,.,.,/
COc1ccc(C(=O)CC(=O)C(=O)Nc2ccc(OC)c(Cl)c2)cc1,17,.,.,.
Cc1ccc(Nc2cc(C)nc(-c3ccccc3O)n2)cc1,28.9,.,?,94.6
COc1ccc2oc(=O)c(-c3nnc(NCc4ccco4)s3)cc2c1,31,.,?,63
Cc1ccnc(NC(=O)Cc2ccc(-c3ccccc3)cc2)c1,72,/,/,80
Cc1ccccc1OCC(=O)Nc1ccc(OCc2cc(=O)n3ccccc3n2)cc1,/,.,/,/
C(=N\Nc1nc2ccccc2[nH]1)/C1CCCCC1,61,?,.,114
O=C(Cc1ccc(-c2ccccc2)cc1)Nc1ccccn1,40,?,?,88
CCCNC(=O)c1nnsc1Sc1ccc(Cl)cc1,23.5,.,.,87.2
CCOC(=O)c1csc(-c2ccc([N+](=O)[O-])cc2)n1,40.3,.,.,89.6
COc1ccc(Cl)cc1S(=O)(=O)N1CCC(C(=O)NCc2ccco2)CC1,.,.,.,.
CCc1ccc(-c2ccc(SCc3ccccn3)nn2)cc1,41,?,?,103
Cc1ccc(-n2nc(C(=O)N3CCN(c4cccc(C(F)(F)F)c4)CC3)c3c4ccccc4n(C)c3c2=O)cc1,/,.,.,/
O=C(COc1ccccc1Cl)NCCNC(=O)c1cccnc1,.,.,.,.
O=C(NCCN1CCc2ccccc2C1)Nc1ccc(F)cc1,.,/,.,.
Cc1cc2nn(-c3ccccc3)nc2cc1NC(=O)c1cccs1,22,.,?,+
O=C(CCN1C(=O)C2CC=CCC2C1=O)Nc1cc(C(F)(F)F)ccc1N1CCCC1 (stereo not given),/,.,.,/
COc1ccc(Cl)cc1NC(=O)c1c(NCc2ccc(C)o2)sc2c1CCCCC2,/,.,/,/
COc1ccc2[nH]c(C(=O)Nc3cccc(C)n3)cc2c1,29,?,?,47
O=C(CSc1nc2ccccc2[nH]1)Nc1ccc(N2CCOCC2)cc1,16,.,.,30
Fc1cccc(Cl)c1Cc1noc(/C=C/c2ccccc2)n1,21,.,.,.
CCc1cc(-c2n[nH]c(C)c2-c2ccc3c(c2)OCCO3)c(O)cc1O,.,/,/,.
Cc1[nH]c2ccccc2c1C(=O)CSC(=S)N(C)C,30,.,.,74
Clc1ccccc1Cn1nnc2c(Nc3ccccc3)ncnc21,15.6,?,.,.
OC(C1=CC(=Cc2ccncc2)c2ccccc21)c1ccncc1 (stereo not given),/,.,?,/
SMILES,CHX counter,LASV entry inh,MARV entry inh,Shiga toxin inh
O=C(/C=C/c1ccccc1)NC(=S)Nc1ccccc1,25,.,.,/
N#CC(C#N)=Cc1cc2ccccc2nc1N1CCCCC1,42,?,?,41
Cc1cccc2sc(NC(=O)c3ccc(OCC4CCCO4)cc3)nc12 (stereo not given),45.6,.,?,100.4
O=C1COC(c2ccccc2)C2CCCCN12 (stereo not given),.,.,.,.
CN1CCN(C(=O)c2ccc(-c3cccs3)s2)CC1,42.1,.,?,54.8
COC(=O)c1ccc(NC(=O)c2cccnc2)cc1,.,/,/,/
O=C(/C=C/c1ccc(Cl)cc1)Nc1nccs1,54.1,/,/,69.8
COc1ccc(C(=O)Nc2ccc(Nc3ccccc3)cc2)cc1OC,.,/,/,/
O=C(CCCN1C(=O)c2cccc3cccc(c23)C1=O)N1CCN(c2ccc(F)cc2)CC1,.,?,?,.
CCn1c(=O)c2cc(C(=O)NCCc3cc(OC)ccc3OC)sc2c2ccccc21,/,.,.,/
COc1nc(-c2ccc(C)cc2)ccc1-c1noc(-c2ccco2)n1,27.6,.,.,69.7
Cc1ccc(-c2cc(C(=O)NCCN3CCOCC3)no2)cc1,15.1,.,.,25.0
CCn1c2ccccc2c2cc(NC(=O)COC(=O)c3ccc(NC(=O)CC#N)cc3)ccc21,/,?,.,/
Cn1cnnc1SCC(=O)Nc1cc(S(=O)(=O)N2CCCCC2)ccc1Cl,.,.,.,.
CC(C)CCOC(=O)/C(=C/c1ccco1)NC(=O)/C=C/c1ccccc1,19.8,.,.,.
COc1ccccc1Nc1nc(-c2ccccc2F)nc2ccccc12,/,.,/,/
COc1ccccc1CNC(=O)c1cccc(-c2ccccc2OC)n1,.,/,/,.
O=C(Cc1ccccc1)Nc1nc(-c2ccc(F)c(F)c2)cs1,.,/,.,.
O=C(C1CCOCC1)N1CCCC(N2CCN(c3ccc(F)cc3)CC2)C1 (stereo not given),.,/,/,.
O=C1/C(=C/c2cccs2)NC(=S)N1C1CC1,.,.,.,+
COC(=O)c1ccc(COc2ccc(/C=N/N3CCN(C)CC3)cc2)cc1,56,?,.,155
N=C1c2ccccc2CN1c1ccc(N2CCOCC2)c(S(=O)(=O)Nc2ccc(Cl)cc2)c1,.,/,/,.
Cc1ccc(Cl)c2sc(NC(=O)C3=COCCO3)nc12,27,/,/,74
CCc1nnc(NC(=O)CCC(=O)N2CCN(Cc3ccc(F)cc3)CC2)s1,.,/,/,.
O=C1CN(C(=O)/C=C/c2ccccc2F)c2ccccc2N1,27.4,/,/,75.5
SMILES,CHX counter,LASV entry inh,MARV entry inh,Shiga toxin inh
O=C1c2ccccc2C(=O)N1CCCc1c[nH]c2ccccc12,17,.,?,.
COc1ccccc1N1CCN(C(=O)CSc2ncnc3scc(-c4ccccc4)c23)CC1,.,6.3µM,?,.
COc1ccc(NC(=O)c2ccc(S(=O)(=O)N(C)C)cc2)cc1OC,.,.,?,.
CCOc1ccc(CCNC(=O)CSc2ncn[nH]2)cc1OCC,.,.,.,.
Cc1ccc(O)c(N=Cc2cccs2)c1,29,.,?,38
CC(=O)Nc1ccccc1C(=O)C(=O)Nc1cccc(Br)c1,37.4,.,.,100.2
Cc1ccc(Cn2ccsc2=NC(=O)COC(=O)C(C)C)cc1,.,.,.,.
Cn1c(SCc2nc3ccccc3c(=O)[nH]2)nc2ccccc21,17,?,.,.
O=C(/C=C/c1ccco1)NCC1(c2ccccc2)CCCC1,105,.,.,48
COc1ccc(C2=Nn3c(nnc3-c3ccc(OC)cc3)SC2)cc1,.,1.3µM,?,.
COc1ccc(-c2c(C)nn3c(N)c(-c4ccccc4)cnc23)cc1OC,18,/,/,.
O=S(=O)(c1ccccc1)c1ccc(N2CCCCCC2)cc1,21,/,/,/
c1ccc(-n2ncc3c(NC[C@@H]4CCCO4)ncnc32)cc1,/,/,.,/
CC(C)c1nn2c(=O)cc(COC(=O)C3CCCCC3)nc2s1,/,.,/,/
CCCCOc1ccc(C(=O)Nc2ccc3c(c2)N(C(C)=O)CCC3)cc1,/,.,/,/
CC(=O)Nc1ccc(NC(=O)CSc2nc3ccccc3o2)cc1,17,.,.,115
O=C1c2ccccc2C(=O)N1CSc1nnc(Nc2ccccc2)s1,.,.,?,.
COc1cc(NC(=O)c2cc3c(Cl)nc4ccccc4c3s2)cc(OC)c1OC,.,.,.,.
